From PubChem BioAssay (EPA / NIEHS)
Results filed as inconclusive are left out. The source made the active and inactive calls. How the source made its calls: active means hit-call score of the fitted dose curve at least 0.9, where 1 is the maximum; inconclusive means response in the unintended direction; inactive means score below 0.9.

Each compound was assayed against Androgen Receptor/SRC-1 Co-activator, AR (gene 367) (UniProt P10275) (assay: OT_AR_ARSRC1_0480: Odyssey Thera (OT) 8-hour HEK293T Protein-Complementation Assay for Androgen Receptor/SRC-1 Co-activator (AID 2283354);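 further: hits raise the complementation signal above DMSO so AC50 marks enhancers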).
Sequence of Androgen Receptor/SRC-1 Co-activator, AR (gene 367) (P10275 whole entry, looked up): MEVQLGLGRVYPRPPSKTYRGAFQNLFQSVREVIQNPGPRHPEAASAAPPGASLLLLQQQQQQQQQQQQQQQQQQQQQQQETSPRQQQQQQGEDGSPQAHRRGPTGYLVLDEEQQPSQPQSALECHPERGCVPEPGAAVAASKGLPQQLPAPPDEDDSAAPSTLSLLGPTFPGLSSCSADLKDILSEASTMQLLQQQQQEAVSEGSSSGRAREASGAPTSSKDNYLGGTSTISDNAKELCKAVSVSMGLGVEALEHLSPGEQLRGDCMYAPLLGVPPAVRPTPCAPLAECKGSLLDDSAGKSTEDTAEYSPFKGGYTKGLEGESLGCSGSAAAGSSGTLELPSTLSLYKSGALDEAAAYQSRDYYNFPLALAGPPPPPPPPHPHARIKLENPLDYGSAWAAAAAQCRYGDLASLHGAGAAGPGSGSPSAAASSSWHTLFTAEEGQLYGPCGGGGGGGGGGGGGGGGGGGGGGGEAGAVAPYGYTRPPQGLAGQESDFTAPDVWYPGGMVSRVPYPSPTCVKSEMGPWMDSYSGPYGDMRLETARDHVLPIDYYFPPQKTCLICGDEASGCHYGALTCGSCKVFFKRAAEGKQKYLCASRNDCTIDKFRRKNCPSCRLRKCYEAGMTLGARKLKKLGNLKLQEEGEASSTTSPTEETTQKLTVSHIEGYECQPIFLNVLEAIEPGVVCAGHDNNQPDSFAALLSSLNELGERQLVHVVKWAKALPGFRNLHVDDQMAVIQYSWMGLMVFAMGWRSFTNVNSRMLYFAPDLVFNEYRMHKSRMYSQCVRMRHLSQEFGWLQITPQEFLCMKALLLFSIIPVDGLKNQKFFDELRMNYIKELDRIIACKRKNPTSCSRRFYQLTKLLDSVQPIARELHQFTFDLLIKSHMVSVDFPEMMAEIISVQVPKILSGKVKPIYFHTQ
Procedure, shortened: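 Reconstituted split-Venus YFP signal from AR–SRC-1 interaction, read by imaging 8 h post-dose in stable HEK293T lines. The 488 nm nucleus-to-cytoplasm ratio (≥400 cells/image) was fitted upward against DMSO.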
For `[Co]`, the outcome was “inactive”.
In the case of `CN(C)Cc1ccccc1O`, the outcome is reported as “inactive”.
For `CCCCCCC(C)OC(=O)CCCCC(=O)OC(C)CCCCCC` (configuration not stated), the outcome was “inactive”.
For `CCCCCCOC(=O)c1ccccc1O`, the outcome was “inactive”.
In the case of `CNC(=S)NC`, the outcome is reported as “inactive”.

The compounds below were run against human Peroxisome Proliferator-activated Receptor alpha (PPARa), PPARA (gene 5465) (UniProt Q07869) (assay: NVS_NR_hPPARa: NovaScreen (NVS) Nuclear Receptor Binding Assay for human Peroxisome Proliferator-activated Receptor alpha (PPARa) (AID 2283359);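 further: activity means loss of TR-FRET signal versus DMSO baseline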).
Sequence of human Peroxisome Proliferator-activated Receptor alpha (PPARa), PPARA (gene 5465) (Q07869 whole entry, looked up): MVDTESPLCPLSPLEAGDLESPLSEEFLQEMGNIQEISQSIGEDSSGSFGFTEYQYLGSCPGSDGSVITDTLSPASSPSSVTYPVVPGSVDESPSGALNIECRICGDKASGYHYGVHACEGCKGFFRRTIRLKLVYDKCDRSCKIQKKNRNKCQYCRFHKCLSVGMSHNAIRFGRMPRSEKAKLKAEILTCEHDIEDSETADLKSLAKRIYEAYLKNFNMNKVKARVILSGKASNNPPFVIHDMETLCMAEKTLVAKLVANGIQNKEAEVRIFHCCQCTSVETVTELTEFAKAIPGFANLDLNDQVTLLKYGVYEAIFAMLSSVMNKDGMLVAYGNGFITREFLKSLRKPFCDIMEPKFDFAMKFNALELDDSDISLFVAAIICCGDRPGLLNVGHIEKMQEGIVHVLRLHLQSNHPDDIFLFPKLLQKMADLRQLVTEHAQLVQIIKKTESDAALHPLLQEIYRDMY
Procedure, shortened: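 Loss of TR-FRET binding signal relative to DMSO was measured 1 h after chemical addition to extracted receptor protein. Chemicals were first tested in duplicate at 25 uM, and actives were followed up in concentration series.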
`CCCCC(CC)COP(=O)(O)OCC(CC)CCCC` (configuration not stated) was tested, and the outcome was “inactive”.
For `CC(Cc1ccc(O)c(O)c1)C(C)Cc1ccc(O)c(O)c1` (configuration not stated), the AC50 was 4.6 µM (active).
In the case of `CNC(=S)NC`, the outcome is reported as “inactive”.

The compounds below were run against PGR (gene 5241) (UniProt P06401) (assay: NVS_NR_hPR: NovaScreen (NVS) Nuclear Receptor Binding Assay for human Progestron Receptor (PR) (AID 2283360);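 further: active means loss of bound radioligand signal versus DMSO baseline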).
Sequence of PGR (gene 5241) (P06401 whole entry, looked up): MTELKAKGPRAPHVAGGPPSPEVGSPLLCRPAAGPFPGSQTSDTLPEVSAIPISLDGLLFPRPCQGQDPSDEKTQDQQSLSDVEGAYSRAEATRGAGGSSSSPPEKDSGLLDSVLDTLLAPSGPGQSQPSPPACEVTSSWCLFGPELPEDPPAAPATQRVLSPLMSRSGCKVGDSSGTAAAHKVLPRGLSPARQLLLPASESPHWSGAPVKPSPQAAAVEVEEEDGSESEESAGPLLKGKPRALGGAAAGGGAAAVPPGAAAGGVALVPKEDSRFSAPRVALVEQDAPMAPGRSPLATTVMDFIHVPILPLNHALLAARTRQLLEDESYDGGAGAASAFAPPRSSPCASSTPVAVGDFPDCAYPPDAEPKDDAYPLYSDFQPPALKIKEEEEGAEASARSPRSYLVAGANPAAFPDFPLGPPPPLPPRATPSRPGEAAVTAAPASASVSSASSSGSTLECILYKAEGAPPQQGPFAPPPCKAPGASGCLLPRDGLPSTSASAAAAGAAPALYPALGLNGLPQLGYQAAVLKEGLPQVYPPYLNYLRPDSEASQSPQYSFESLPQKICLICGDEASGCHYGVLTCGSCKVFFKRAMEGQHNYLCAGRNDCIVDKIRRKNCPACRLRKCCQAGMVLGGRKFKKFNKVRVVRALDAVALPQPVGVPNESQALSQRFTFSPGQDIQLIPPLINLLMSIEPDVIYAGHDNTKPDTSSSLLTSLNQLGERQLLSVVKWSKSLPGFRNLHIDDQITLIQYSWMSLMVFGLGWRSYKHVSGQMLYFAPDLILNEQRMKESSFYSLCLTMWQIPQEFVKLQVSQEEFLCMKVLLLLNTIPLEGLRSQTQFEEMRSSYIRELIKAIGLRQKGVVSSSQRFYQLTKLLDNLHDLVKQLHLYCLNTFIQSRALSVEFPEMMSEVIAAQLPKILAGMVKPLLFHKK
Protocol: NVS_NR_hPR is a biochemical, single-readout assay that uses extracted gene-proteins from T47D in a cell-free assay. Measurements were taken 18 hours after chemical dosing in a 96-well plate.NVS_NR_hPR is one of one assay component(s) measured or calculated from the NVS_NR_hPR assay. It is designed to make measurements of radioligand binding, a form of binding reporter, as detected with scintillation counting signals by Lysate-based radiodetection technology.Data from the assay component NVS_NR_hPR was analyzed into 1 assay endpoint. This assay endpoint, NVS_NR_hPR, was analyzed in the positive analysis fitting direction relative to DMSO as the negative control and baseline of activity. Using a type of binding reporter, loss-of-signal activity can be used to understand changes in the binding as they relate to the gene PGR. Furthermore, this assay endpoint can be referred to as a primary readout, because the performed assay has only produced 1 assay endpoint. To generalize the intended target to other relatable targets, this assay endpoint is annotated to the nuclear receptor intended target family, where the subfamily is steroidal.
Binding assays used specific radioligands (tritiated, iodinated) with non-radioactive competitive displacement ligands in agonist or antagonist protocols (as indicated) and various reference compounds and inhibitors to titrate specific binding to receptors and transporters. Most enzyme assays (CYPs, kinases, phosphatases, proteases, HDACs) used recombinant protein and specific substrates (fluorescence mostly, some colorimetric and radioactive) and inhibitors, followed by a biochemical separation of substrate and product. All assays for the biochemical HTS were initially run in duplicate at a single concentration (10 uM for CYP450 assays and 25 uM for all others). […] Each assay was run with positive and negative controls, and concurrent controls on every plate. […]
`Nc1ccc(Oc2cccc(Oc3ccc(N)cc3)c2)cc1` was tested, and the outcome was “inactive”.
With `C#C[C@]1(O)CC[C@H]2[C@@H]3CCc4cc(OC)ccc4[C@H]3CC[C@@]21C` the outcome was “inactive”.
With `CCCCNc1ccccc1` the outcome was “inactive”.

Each compound was assayed against Glucocorticoid receptor (Homo sapiens) (UniProt P04150) (assay: NVS_NR_hGR: NovaScreen (NVS) Nuclear Receptor Binding Assay for human Glucocorticoid Receptor (GR) (AID 2283363)).
Sequence of Glucocorticoid receptor (Homo sapiens) (P04150 whole entry, looked up): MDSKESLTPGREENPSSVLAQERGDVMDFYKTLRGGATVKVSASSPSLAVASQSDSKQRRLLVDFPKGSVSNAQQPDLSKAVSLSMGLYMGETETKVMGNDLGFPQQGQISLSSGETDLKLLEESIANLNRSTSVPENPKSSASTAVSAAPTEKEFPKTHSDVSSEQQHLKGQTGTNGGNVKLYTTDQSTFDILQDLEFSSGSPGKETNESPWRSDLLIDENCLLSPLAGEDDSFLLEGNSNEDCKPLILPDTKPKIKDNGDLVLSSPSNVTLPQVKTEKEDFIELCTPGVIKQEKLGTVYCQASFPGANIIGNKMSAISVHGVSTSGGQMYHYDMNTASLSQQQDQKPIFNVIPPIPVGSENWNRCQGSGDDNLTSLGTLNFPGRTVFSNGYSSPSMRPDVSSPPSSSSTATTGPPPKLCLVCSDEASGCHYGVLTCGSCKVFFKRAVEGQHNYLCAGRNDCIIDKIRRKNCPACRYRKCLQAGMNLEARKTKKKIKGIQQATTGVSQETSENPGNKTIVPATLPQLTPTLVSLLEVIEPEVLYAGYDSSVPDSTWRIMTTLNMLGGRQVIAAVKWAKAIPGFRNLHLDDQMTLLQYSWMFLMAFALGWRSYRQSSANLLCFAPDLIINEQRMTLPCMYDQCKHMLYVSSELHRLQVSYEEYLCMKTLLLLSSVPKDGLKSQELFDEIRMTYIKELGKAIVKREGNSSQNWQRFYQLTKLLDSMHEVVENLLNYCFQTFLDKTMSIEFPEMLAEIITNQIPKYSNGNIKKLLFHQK
Procedure, shortened: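 Compounds first tested in duplicate at 25 uM, actives followed up in concentration series. Binding to extracted GR protein measured as competitive radioligand displacement, filter scintillation read 16 h post-dosing, normalised to DMSO.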
`CCCCC(CC)COP(=O)(O)OCC(CC)CCCC` (configuration not stated) was tested, and the AC50 was 8.04 µM (active).
`C#C[C@]1(O)CC[C@H]2[C@@H]3CCc4cc(OC)ccc4[C@H]3CC[C@@]21C` was tested, and the outcome was “inactive”.
For `Cc1cc(C)cc(O)c1`, the outcome was “inactive”.
In the case of `CC(Cc1ccc(O)c(O)c1)C(C)Cc1ccc(O)c(O)c1` (configuration not stated), the AC50 is reported as 1.79 µM (active).
With `CNC(=S)NC` the outcome was “inactive”.
In the case of `CCN(Cc1cccc(S(=O)(=O)O)c1)c1ccc(C(=C2C=CC(=[N+](CC)Cc3cccc(S(=O)(=O)O)c3)C=C2)c2ccc(O)cc2S(=O)(=O)[O-])cc1`, the AC50 is reported as 11.5 µM (active).
